# Screening data from PubChem BioAssay.
# hERG WT inh = qHTS for Inhibitors of KCHN2 3.1: Wildtype qHTS; Voltage-gated inwardly rectifying potassium channel KCNH2 (Homo sapiens), Q12809; U2OS, BacMam KCNH2, thallium flux FluxOr; stronger effect = lower value; activity change, % at 1.84 µM; 340,000 compounds, 0.37% hits; AID 720551, 2013;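 active means maximum activity change below -70%; inconclusive means maximum activity change between -70% and -50%; inactive means maximum activity change above -50%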; further: on the % scale 0 is the no-effect control and ±100 the full control effect
#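 U2OS cells transduced with wild-type KCNH2 virus are loaded with FluxOr dye for 45 min, and thallium flux is measured in kinetic reads before and after stimulation buffer. Rate constants are normalized to DMSO controls.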
# TRPML1 blocker = qHTS for Inhibitors of the Human Mucolipin Transient Receptor Potential 1 (TRPML1); Mucolipin-1 (Homo sapiens), Q9GZU1; TRPML1-inducible cells, Ca2+ dye fluorescence, FDSS; stronger effect = lower value; inhibition of EC80 agonist-evoked calcium signal; activity change, negative = inhibition, % (no concentration beside the values); 390,000 compounds, 0.02% hits; AID 624415, 2012; in the data active means activity change below about -50%; inconclusive means between about -30% and that limit;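 further: stimulus is agonist 54-4 at its EC80 concentration; on the % scale 0 is the no-effect control and ±100 the full control effect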
#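 Calcium fluorescence in TRPML1-DL cells induced overnight with Tet: a 110 s read after compound pin addition, then a 110 s antagonist read after challenge with 54-4 at 4 uM final (EC80).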
# TRPV1 PAM = HTS Assay for Compounds that Act as Potentiators of the Vanilloid Receptor 1; Transient receptor potential cation channel subfamily V member 1 (Homo sapiens), Q8NER1; TRPV1-expressing cells, Fluo-8 calcium influx, capsaicin EC20 potentiation; potentiation, % at 8.33 µM; 320,000 compounds, 0.02% hits; AID 540277, 2011; in the data active means potentiation above about 80%; inconclusive means between about 30% and that limit; further: 0% is about no effect
# Target sequence (Q8NER1 whole entry, looked up): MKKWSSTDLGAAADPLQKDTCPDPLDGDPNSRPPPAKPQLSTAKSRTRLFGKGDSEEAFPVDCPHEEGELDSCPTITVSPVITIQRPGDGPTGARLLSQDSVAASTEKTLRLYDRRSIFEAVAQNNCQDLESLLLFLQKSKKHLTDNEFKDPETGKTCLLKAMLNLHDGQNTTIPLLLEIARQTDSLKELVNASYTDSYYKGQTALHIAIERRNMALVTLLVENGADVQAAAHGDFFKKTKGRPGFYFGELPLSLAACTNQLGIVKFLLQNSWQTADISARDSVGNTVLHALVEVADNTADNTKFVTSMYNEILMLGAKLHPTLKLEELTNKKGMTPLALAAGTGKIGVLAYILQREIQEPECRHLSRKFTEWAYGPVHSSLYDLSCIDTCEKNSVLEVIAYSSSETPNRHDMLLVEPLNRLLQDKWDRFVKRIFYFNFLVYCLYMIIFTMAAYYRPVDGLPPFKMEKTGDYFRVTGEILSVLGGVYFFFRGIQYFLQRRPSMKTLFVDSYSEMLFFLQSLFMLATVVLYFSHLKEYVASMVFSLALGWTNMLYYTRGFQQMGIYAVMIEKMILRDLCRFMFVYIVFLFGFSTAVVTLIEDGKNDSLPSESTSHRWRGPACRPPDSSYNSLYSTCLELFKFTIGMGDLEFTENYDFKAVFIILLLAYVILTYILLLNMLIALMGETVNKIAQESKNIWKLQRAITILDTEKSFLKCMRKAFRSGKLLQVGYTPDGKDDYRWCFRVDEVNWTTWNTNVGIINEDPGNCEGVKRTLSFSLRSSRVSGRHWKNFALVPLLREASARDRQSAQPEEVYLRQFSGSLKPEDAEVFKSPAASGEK
#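 Cells expressing TRPV1 were dye-loaded with Fluo-8 and read kinetically: 10 s baseline, 3 min after compound (agonist portion), then 2 min after EC20 capsaicin (allosteric enhancer portion). Calcium-bound dye fluorescence at 480/520 nm.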
# TRPML1 ag = qHTS for Agonists of the Human Mucolipin Transient Receptor Potential 1 (TRPML1); 410,000 compounds, 0.12% hits; activation, % (concentration not given with the values); TRPML1-expressing cells, Ca2+ dye fluorescence, FDSS; Mucolipin-1 (Homo sapiens), Q9GZU1; in the data active means activation above about 50%; inconclusive means mostly about 30% to 49%; further: 0% is about no effect
#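 In this qHTS format, compounds were pin-transferred onto Ca8-dye-loaded TRPML1-DL cells induced with Tet overnight, and intracellular Ca2+ fluorescence was recorded kinetically for 110 s after a 10 s baseline. A subsequent 4uM final 54-4 (EC80) addition followed by a second 110 s read served as the antagonist phase.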
# TRPV1 ag = HTS Assay for Compounds that Act as Agonists of the Vanilloid Receptor 1; TRPV1-expressing cells, Fluo-8 calcium influx, agonist mode; activation, % at 8.33 µM; 320,000 compounds, 0.19% hits; AID 540275, 2011; in the data active means activation above about 80%; inconclusive means between about 30% and that limit; further: 0% is about no effect
#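 Fluo-8 calcium influx in TRPV1-expressing cells, kinetic read (ex 480/em 520 nm). Compound added and read 3 min for agonist activity, followed by capsaicin at EC20 final and 2 min further read for enhancement.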
# KCNH2 3.1 inh = qHTS for Inhibitors of KCHN2 3.1: Mutant qHTS; Potassium voltage-gated channel subfamily H member 2, brain isoform KCNH2 3.1 (human); U2OS KCNH2 3.1, thallium flux FluxOr; stronger effect = lower value; activity change, % (tested at about 1.8 µM); 340,000 compounds, 0.95% hits; AID 720553, 2013;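 active means maximum activity change below -70%; inconclusive means maximum activity change from -70% to -50%; inactive means maximum activity change above -50%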;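 further: thallium influx rate constant from kinetic fluorescence after stimulation buffer; on the % scale 0 is the no-effect control and ±100 the full control effect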
#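 Channel expression came from 3.1 mutant virus (1.77 x 10^8 /mL) applied to suspended U2OS cells for 4 h. Flux was tracked with FluxOr dye plus Red40 quencher, and kinetic rate constants normalized to controls.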
# Active calls of the source: *; ? = inconclusive; . = no result shown. This is a sample that favours compounds with a hit; in the whole collection about 1.3% have one here.
SMILES,hERG WT inh,TRPML1 blocker,TRPV1 PAM,TRPML1 ag,TRPV1 ag,KCNH2 3.1 inh
COc1ccc(NC(=O)N2CCN3CCCCC3C2)cc1OC (configuration not stated),.,-51*,.,1,.,.
Cc1ccc2c(c1C)NC(=O)C21N2CCCC2C(C(=O)c2ccc3ccccc3c2)C12C(=O)Nc1ccccc12 (configuration not stated),-5,46,15,0,9,-86*
COc1ccc(-n2cc(CNCCc3nc(C)cc(C)n3)c(-c3ccccc3Cl)n2)cc1,-13,11,-14,0,11,-49
CCOC(=O)C1(CCOc2ccccc2)CCN(Cc2cccc(OC)c2)CC1,-96*,-16,.,0,.,-116*
CC(C)Oc1ccc(S(=O)(=O)N2CCOCC2)cc1NC(=O)CCCSc1ccccc1,-1,-4,0,0,26,-72*
COC(=O)CN1C(=O)C(C)(C)c2cc(S(=O)(=O)NCc3ccc(Cl)cc3)ccc21,.,-28,.,-1,.,.
Cc1cc(C)c2sc(N(CCCN(C)C)C(=O)CN3C(=O)c4ccccc4C3=O)nc2c1,3,.,9,.,3,17
Cc1ccc(N2CCN(C(=O)c3cn(CC4CCCCC4)nn3)C(C)C2)cc1 (configuration not stated),-6,-23,.,1,.,-71*
COc1cc(OC)c(CN2CCC(CO)(CCOc3ccccc3)CC2)c(OC)c1,-105*,37,5,0,4,.
Cc1ccc(NC(=O)NCC2CCN(Cc3cccc(Cl)c3)CC2)cc1Cl,5,-8,-12,1,18,?
CC(=O)c1cccc(S(=O)(=O)Nc2cc(C(F)(F)F)ccc2N2CCOCC2)c1,0,0,0,0,3,-7
Cc1cc(C)c2c(=O)c3c(oc2c1)C(=O)N(CCO)C3c1cccc(O)c1 (configuration not stated),-15,-56*,-11,0,-1,21
Cc1cc(C)nc(N/N=C/C(Cl)=C/c2ccccc2)n1,7,5,4,0,5,-83*
O=C(Nc1ccc(N2CCN(C(=O)c3ccc(Cl)cc3)CC2)cc1)c1cc2ccccc2o1,-117*,-6,-7,1,?,-111*
CC(C)(C)c1ccc(C(=O)C[n+]2cccc(Br)c2)cc1,.,.,.,0,.,.
CCOC(=O)c1cc(-c2cccs2)nc2c1c(C)nn2-c1ccccn1,-3,12,-4,1,?,18
Cc1nc(-c2ccc(F)cc2)sc1CCNC(=O)c1ccco1,.,-23,.,0,.,.
CCOC(=O)c1ccc2c(c1)sc1nc(-c3ccc(OCC)cc3)cn12,.,2,.,0,.,.
CC(C)(C)c1ccc(-c2nc3cc(NC(=O)c4cccc(Br)c4)ccc3o2)cc1,.,11,.,0,.,.
COc1ccc2c(c1)C=C(CN1CCC(CO)(CCc3ccccc3)CC1)CO2,-11,3,4,0,2,-88*
S=c1[nH]nc(Cc2ccccc2)n1Cc1ccco1,6,30,23,0,5,17
Cc1ccc(CN2[C@H](C)[C@H](c3ccccc3)OCCS2(=O)=O)cc1,.,.,.,2,.,.
Cc1ccc(Nc2nc(N)nc(CN3CCN(c4ccccc4F)CC3)n2)cc1,25,3,-6,1,21,-86*
COc1ccccc1N1CCN(CCCC(=O)c2ccc(F)cc2)CC1,45,-2,.,1,.,-70*
CCc1ccc2c(c1)Sc1ccccc1CC2N1CCN(C)CC1 (configuration not stated),?,28,.,1,.,-96*
SMILES,hERG WT inh,TRPML1 blocker,TRPV1 PAM,TRPML1 ag,TRPV1 ag,KCNH2 3.1 inh
CCC(Cc1ccccc1)NC(=O)Cn1ncc2ccsc2c1=O (configuration not stated),7,-16,-7,0,4,-110*
CCCCN(Cc1ccccc1)C(=O)c1oc(=O)c2ccccc2c1-c1ccc(C)cc1,.,6,.,2,.,.
CN(C)c1ccc(C=Nc2ccc(/C=C3\C=Cc4ccccc43)cc2)cc1,.,.,.,-1,.,.
O=C(NCCCn1ccnc1)Nc1ccc(Cl)cc1,2,-20,-38,1,-7,-71*
CCCCN(CCCC)S(=O)(=O)c1ccc(C(=O)Nc2sc3c(c2C(N)=O)CCN(CC)C3)cc1,.,-18,.,3,.,.
Cc1ccc2c(c1)-c1cc(C)nn1C(c1sccc1C)N2 (configuration not stated),-155*,15,7,3,0,2
CN(C)S(=O)(=O)c1cccc(NC(=O)COC(=O)CCC(=O)c2cccs2)c1,8,27,1,-1,4,0
CCOC(=O)C1(CCCc2ccccc2)CCN(CCCn2cccn2)CC1,-131*,-3,8,1,0,-111*
Cc1c(Cl)cccc1NS(=O)(=O)c1ccc(-c2cnc(C3CC3)o2)cc1,.,-6,.,0,.,.
COc1cccc(CNC(=O)C2CCN(C(=O)N3CCOc4ccc(Cl)cc43)CC2)c1OC,.,-22,.,1,.,.
COc1ccc(C(=S)N2CCOCC2)cc1OC(=O)c1cc(OC)c(OC)c(OC)c1,2,0,8,1,0,-79*
CC(=O)N1CCCc2cc(S(=O)(=O)NCc3ccc(OC(C)C)cc3)ccc21,.,-4,.,0,.,.
O=C(CCNS(=O)(=O)c1ccccc1)OCc1nnc(-c2ccccc2)o1,-131*,78,-6,-1,10,-198*
O=C(Nc1ccc(Cl)cc1)c1ccc2snnc2c1,-4,-4,-15,-1,88*,5
CCOc1ccccc1CNC(=O)Cn1nc(C)c2nn(-c3ccc(Cl)cc3)c(C)c2c1=O,.,1,.,1,.,.
COCCN(Cc1cc2ccc(C)cc2[nH]c1=O)S(=O)(=O)c1ccccc1,-218*,3,8,0,1,7
O=C(/C=C/c1ccccc1)c1ccccc1,0,-10,-10,3,?,-23
O=C(/C=C/c1ccc(Cl)cc1)N1CCN(c2ccc(Cl)cc2[N+](=O)[O-])CC1,-133*,11,-13,-1,?,-96*
